In all, about 48,000 compounds went through this assay and about 13,000 (27%) showed an effect of 50% or more. Some of the results follow.
Test system: Wolbachia pipientis
Test: Anti-Wolbachia Cell-Based Screen
Format: functional
Parameters: scale not given: in the data most compounds retested in dose-response had high values
Settings: 5 µM

Compound | Percent Effect
O=C(Cc1cccs1)N1CCOCC1CO (stereo unspecified) | -3.953%
COc1ccc(F)c(CN2CCCC3(CCN(S(C)(=O)=O)C3)C2)c1 (stereo unspecified) | -4.467%
CC1CN(S(=O)(=O)c2ccc(F)cc2F)c2cccnc2O1 (stereo unspecified) | -5.201%
Cc1ccc(F)c(C(=O)N2C[C@@H](C(=O)O)[C@H](c3ccncc3)C2)c1Cl | -4.386%
OCCN1CCN(Cc2coc(-c3ccccc3Cl)n2)CC1 | 6.785%
Cc1nc(C2CCNCC2)cc(N2CCCC(C(=O)NCCCO)C2)n1 (stereo unspecified) | 12.53%
CCOc1cc(C)nc(N2CCN(C(=O)c3ccc[nH]3)CC2)n1 | -4.872%
CCc1noc(C)c1C(=O)N1C[C@H](NS(C)(=O)=O)[C@@H](C2CC2)C1 | 7.684%
Cc1cnc(N2CCOC3(CCCN(C(=O)C(C)C)C3)C2)nc1 (stereo unspecified) | -6.845%
Cc1nc(C(=O)N2CCN(C(=O)C3CCC3)[C@@H]3CS(=O)(=O)C[C@@H]32)cs1 | 7.717%
O=C(NC1CCCNC1=O)c1ccc2nc(-c3ccc(F)cc3)cn2c1 (stereo unspecified) | -16.52%
Cc1cnc(C(=O)N2CCCN(Cc3csc(C)n3)CC2)cn1 | 7.438%
CC(C)C(=O)NC(Cc1cc(N(C)C)nc(C2CC2)n1)c1ccccc1 (stereo unspecified) | 86.08%
Cc1cc(CCC(=O)NCc2nccn2C)ccc1Br | 125.4%
Cc1ccc2nc(CSCC(=O)Nc3nnc(C(C)C)s3)cc(=O)n2c1 | 91.49%
CNC(=O)C1CCN(c2ncnc3c2CCN(C(=O)C2CC2)C3)C1 (stereo unspecified) | -3.996%
CN(CC(O)C1CC1)C(=O)Nc1ccc(F)c(-n2cccc2)c1 (stereo unspecified) | 2.69%
COCC1CN(S(=O)(=O)N(C)C)Cc2cnn(CC3CCCC3)c21.O=C(O)C(F)(F)F (stereo unspecified) | -5.811%
Cc1nc(C)c(COc2ccc(N(C)S(C)(=O)=O)cc2)s1 | -26.99%
COc1cc(CNC2CCN(c3ccccc3)C2)cc(OC)c1OC (stereo unspecified) | 0.4794%
COCCCNC(=O)CN(C)Cc1ccc(F)cc1Cl | -11.13%
COCCn1cc2c(n1)C(CNS(C)(=O)=O)OCC2 (stereo unspecified) | 95.37%
CCOc1ccc(CNC(=O)N2CCCC(CO)C2)cc1F (stereo unspecified) | 1.945%
CNS(=O)(=O)CCCN1CCCC1c1cc(C)on1 (stereo unspecified) | -6.242%
CC(C)n1c(=O)c2sccc2n(CC(=O)Nc2ccccc2)c1=O | 126.1%
Cc1c(C)n(CC(O)CN2CCN(CCO)CC2)c2c(Cl)cccc12.Cl (stereo unspecified) | 3.197%

Compound | Percent Effect
Cn1nc2c(cc1=O)CN(CCc1nc3ccccc3c(=O)[nH]1)CC2 | 5.907%
NC(=O)NCC(=O)N1C[C@H]2CC[C@@H]1CN(Cc1ccccc1)C2 | -2.465%
Cc1noc(C)c1S(=O)(=O)N1CCC(Oc2cccnn2)CC1 | -5.902%
CCc1nc(CNc2nc3c(s2)c(C)nn3C)cs1 | -39.2%
O=C(COc1ccccc1)N1CCC[C@]2(C[C@@H](OCC3CC3)CO2)C1 | 18.43%
Cn1cc(-c2nnc3sc(C4CC4)nn23)cn1 | 89.59%
C=C/C=c1\c(=C/C)oc2c(NCc3ccccc3)nc(CC)nc12 | 112.6%
COCCN1CCC2(CC1)CC(CC(N)=O)c1ccc(F)cc12 (stereo unspecified) | 8.076%
Cc1cnn(CCC(=O)N2CCCN(c3ncccc3C#N)CC2)c1 | 7.127%
O=C(O)C(F)(F)F.O=C(c1ccccn1)N1CCCC2(CCN(c3ccsc3)C2=O)C1 (stereo unspecified) | 9.828%
CCOc1cccc(CNC(=O)C(C)(C)C#N)c1OC(F)F | -15.69%
Cc1ccc(N2CCCC3(CCN(C(=O)c4sccc4C)C3)C2)nn1 (stereo unspecified) | -21.87%
CSCC(C)C(=O)NCc1c(C)nc2cc(=O)[nH]n2c1C (stereo unspecified) | -19.78%
O=C(c1cncs1)N1CCC(c2cnccn2)CC1 | 100.4%
COc1ccc(C2=C(C)C(N3CCc4ccccc43)=NS2(=O)=O)cc1 | 41.03%
CC(=O)N1CC(=O)N(c2ccccc2)CC12CCN(CC1CC1)C2.O=C(O)C(F)(F)F (stereo unspecified) | -3.194%
CN(C)CC1(O)CCN(C(=O)Cc2ccc3c(c2)CCCC3)C1 (stereo unspecified) | 97.61%
CCOC(=O)c1n[nH]cc1CN1CCOC(Cc2ccccc2)C1 (stereo unspecified) | 4.032%
CCC1=N[C@@]2(CC[C@@H]3CN(S(=O)(=O)CC)C[C@@H]32)C(=O)N1CC(C)C | -13.66%
COc1cc(N2CC3(CCN(S(C)(=O)=O)C3)C2)ncn1.O=C(O)C(F)(F)F | -16.93%
O=C(c1ccnc(-n2cnnc2)c1)N1CCCC2(CCOC2)C1 (stereo unspecified) | 13.33%
Cc1cc(CNc2ccc(C(=O)N3CCCC(C)C3)cc2C)no1 (stereo unspecified) | 0.152%
CC(C)N(C)C(=O)C1CSCN1S(=O)(=O)c1cc(Cl)ccc1Cl (stereo unspecified) | -2.04%
Cn1ccnc1-c1noc(NCc2ccc3c(c2)OCCO3)n1 | -0.6068%
NC(=O)CN1CCCN(C(=O)c2ccn(-c3cccc(F)c3)n2)CC1 | -12.78%
CCOc1cccc2c1OCC(C(=O)NS(=O)(=O)Cc1ccccc1)=C2 | -3.971%

Compound | Percent Effect
CC1CN(Cc2ccccc2Cn2cccn2)CCN1C (stereo unspecified) | -6.674%
COc1c(C2CCCN2C(=O)c2cnccn2)c(C)nn1C (stereo unspecified) | 114.6%
CCOCCN1CCN(c2ccc(C#N)cn2)CC1CC (stereo unspecified) | 137.2%
CC(=O)N1CCc2ncc(CNC(=O)C3CCC3)n2CC1 | 106.1%
COCCn1nc(C(=O)N2CCOCC2C)ccc1=O (stereo unspecified) | 3.322%
Cc1nn(C)c(C)c1C1CCCN1C(=O)CCc1ccco1 (stereo unspecified) | 103%
CCCN1CCN(C(=O)c2cccc3cccnc23)[C@H]2CS(=O)(=O)C[C@H]21 | -6.939%
COC(=O)CCNC(=O)c1cccc(C(=O)N(C)c2ccccc2)c1 | 2.44%
CCc1noc(-c2cccc(C(=O)O)c2)n1 | 137.4%
CSC1=Nc2c(cnn2-c2ccc(Cl)cc2)C2=NCCCN12 | 101%
CC(c1nccs1)N(C)Cc1ccc(CCC(C)(C)O)cc1 (stereo unspecified) | -1.522%
CC(C)(O)CCc1ccc(C(=O)N2CCN(CC3CCCC3)CC2)cc1 | -6.284%
NC(=O)C1CCN(CC(=O)NCCc2c(F)cccc2F)CC1 | -5.279%
CN(C)C(=O)c1nc(CN2CC(Cc3ccccc3)CC2=O)no1 (stereo unspecified) | 4.683%
CN(C)CC(=O)N1CCc2ncnc(-c3cncnc3)c2CC1.O=C(O)C(F)(F)F | 2.289%
Fc1ccc(Oc2ccc(CNCC3CNc4ccnn4C3)cn2)cc1 (stereo unspecified) | 99.62%
COCCN1CCN(CC(C)(O)c2cccc(C(F)(F)F)c2)CC1 (stereo unspecified) | 78.04%
Cn1ccnc1CN1CCN(CC(=O)NCc2cccs2)CC1 | 99.27%
Cc1cc(C)n(C2CN(CC(=O)NCC(C)(C)N3CCOCC3)C2)n1 | 4.363%
Cc1ccc(C(=O)N2CCOC(c3ncc(CN(C)C)[nH]3)C2)cc1F (stereo unspecified) | 86.38%
CSCCc1nc(C(C)C)nn1-c1ccncc1C | -5.681%
Cc1cc(C(=O)N2CC[C@H](N3CCOCC3)[C@H](CCCO)C2)c(C)n1C | -10.4%
COCC(C)(C#N)NC(=O)COc1ccccc1Br (stereo unspecified) | -5.931%
CN(C)C[C@@H]1CN(Cc2ccccc2C#N)C[C@@H]1CO | 8.186%
CN1CC(C(=O)N2CCC(Oc3ccccc3Cl)CC2)CC1=O (stereo unspecified) | 1.662%
Cc1nn(C)cc1NC(=O)CC1CCN(CCc2ccccc2)CC1 | 168.6%

Compound | Percent Effect
COC(=O)NCC(=O)N1CCCC1c1nc(-c2ccccc2F)c[nH]1 (stereo unspecified) | 0.1259%
Cc1cc(Cn2cncc(Br)c2=O)on1 | 0.4664%
CCN1CC[C@@]2(C(=O)N(C)C)CCN(C(=O)NC(C)C)CC[C@@H]12 | -5.445%
CC(C)N1C[C@@H](CO)[C@H](c2ccccc2)S1(=O)=O | 103.9%
CCC(NC(=O)NCc1ccoc1C)c1c(C)nn(C)c1C (stereo unspecified) | 3.251%
Cn1cc(Br)c(=O)c(NS(=O)(=O)c2ccc(F)cc2)c1 | -3.18%
Cc1cccc(N2CCN(CCC(=O)NCc3cnc(C)cn3)CC2)c1 | -29.47%
CCn1ccnc1C1CCN(C(=O)C(O)c2ccc(Cl)cc2)CC1 (stereo unspecified) | -5.147%
Cc1cc(C(=O)N2C[C@@H]3COC[C@]3(c3nnc(C4CC4)o3)C2)on1 | -20.3%
Cc1nc(NS(=O)(=O)c2ccc(C)c(Br)c2)no1 | -20.05%
CCn1ncc2c1C(COC)CN(Cc1ccc(F)cc1)C2.O=C(O)C(F)(F)F.O=C(O)C(F)(F)F (stereo unspecified) | 110%
COc1cccc(CN2CC3(CCNCC3)CCC2=O)c1OC | -5.805%
NC(=O)N1CCCN(C(=O)Nc2cc(-n3cccc3)ccc2F)CC1 | -14.58%
COc1ccc(-c2nonc2N)cc1 | 116.2%
Cc1nc(C(C)C)sc1C(=O)NS(=O)(=O)c1ccc(C#N)cc1 | -14.12%
Cc1ccc(C(=O)N2CCCN(C)c3ccc(F)cc32)o1 | 112.2%
CCN(CC)S(=O)(=O)NC(=O)c1cc(C)n(-c2ccccc2)n1 | 6.675%
Cc1nc(N2CCOCC2)nc2c1CN(C(=O)C(C)C)CC2 | 99.02%
COc1cccc(C(=O)NCC(O)c2cccs2)c1 (stereo unspecified) | -0.6339%
CS(=O)(=O)c1ccc(CN2CCCCC2c2cccc(F)c2)cc1 (stereo unspecified) | 5.873%
Cc1nccnc1N1Cc2cnn(Cc3ccc(F)cc3)c2C1 | 9.58%
Cn1cc(CN2CCCC3(CCN(Cc4ccncc4)C3=O)C2)cn1 (stereo unspecified) | 102%
CCC[C@]12CN3C[C@](CCC)(CN(C1)C3c1[nH]c(=O)[nH]c(=O)c1C)C2=O (stereo partly specified) | 113.9%
